Results as given in ChEMBL document CHEMBL3988442, “University of Dundee, Small-Polar-MMV Screening Library” (2021).
Screen size: about 48,000 compounds; about 13,000 (27%) showed an effect of 50% or more. This is one part of the list.

system: Wolbachia pipientis; assay: Anti-Wolbachia Cell-Based Screen; assay type: functional; parameters: scale not given: in the data most compounds retested in dose-response had high values; settings: 5 µM

Structure (SMILES)	Percent Effect [%]
COc1cccc2c1OCC(CNC(=O)CSc1nc(N)n[nH]1)C2 (stereo not drawn)	-2.891
Cc1cnc(-c2nc(O)c3c(n2)CN(C(=O)C2CCCC2)CC3)cn1	133.6
COc1c(F)cc(-c2cn(CCn3c(C)cc(C)nc3=O)nn2)cc1Cl	-4.684
Cn1cc(C(=O)N2CCC(c3cc(CCO)n(C)n3)C2)cn1 (stereo not drawn)	181.5
c1ccc2sc(N3CCCC4(CCOC4)C3)nc2c1 (stereo not drawn)	-24.88
Cl.NCCNS(=O)(=O)Cc1ccc(Br)cc1	-57.57
COC(=O)CC(c1cnn(C)c1)c1oc(C)cc(=O)c1O (stereo not drawn)	15.74
COc1cccc2c1OCC(Cc1cc(C(N)=O)ccn1)C2 (stereo not drawn)	86.97
CCC1=N[C@@]2(CC[C@@H]3CN(S(=O)(=O)CC(C)C)C[C@@H]32)C(=O)N1CC1CC1	6.599
O=C1[C@H]2CC[C@H](CN(Cc3nnc(C4CC4)o3)C2)N1Cc1cscn1	105.2
CC(C)c1noc(CN2CCCN(Cc3cccs3)CC2)n1	67.59
CN(C)CCn1c2c(ccc1=O)CC(NCc1cccnc1)CC2.O=C(O)C(F)(F)F.O=C(O)C(F)(F)F.O=C(O)C(F)(F)F (stereo not drawn)	-9.426
CNC(=O)NCCc1csc2ccccc12	-2.127
Cc1cc(Cc2ccccc2)cc(C2CCCNC2)n1 (stereo not drawn)	107.8
O=C(NCc1cccnc1)C1CN(c2cnc3ccccc3n2)CCN1 (stereo not drawn)	-3.228
CC1CCN(S(=O)(=O)NC2CCCCNC2=O)CC1 (stereo not drawn)	36.47
Cn1cccc1C(=O)N1CCO[C@H]2[C@H](OCc3cccnc3)CC[C@@H]21.O=C(O)C(F)(F)F	-1.301
COc1ccc(C2(NCc3c(C)nc4c(C)cccn34)CCCC2)cc1.O=C(O)CC(O)(CC(=O)O)C(=O)O	147.1
NC(=O)c1cc(C2CCCN(CCOCC(F)(F)F)C2)n[nH]1 (stereo not drawn)	-1.839
CCn1cc(CN2CCCN(C(=O)CCc3ccccc3)CC2)cn1	96.36
Cc1cc(O)nc(C2CCCN(Cc3ccncc3)C2)n1 (stereo not drawn)	-8.016
O=C(Cn1cc(-c2ccccc2)cn1)NC(C1CC1)C1CC1	101.4
CN(CC1CCCO1)C1CCN(CCc2ccccn2)CC1 (stereo not drawn)	4.903
CCC(O)Cn1nc(-c2ccc(C(=O)O)cc2)cc1-c1cccc(F)c1 (stereo not drawn)	112
CCNc1ncc(C(=O)NC2COC3(CCCC3)C2)cn1 (stereo not drawn)	-5.692

Structure (SMILES)	Percent Effect [%]
CC(=O)NC1CCN(C(=O)Nc2cccc(C(F)(F)F)c2)CC1	-0.6218
Cc1ncsc1CCN(C)Cc1cc2n(n1)CCN(S(C)(=O)=O)C2	0.3281
COc1ccc(Nc2ncccc2C#N)cc1N1CCCC1=O	9.755
CN(C)C[C@H]1C[C@@H]2CN(C(=O)c3ccno3)C[C@@H]2O1.O=C(O)C(F)(F)F	-9.995
CCN1CCN(CCNC(=O)c2sc(C)nc2C)CC1	76.69
COc1cccc(-c2noc(-c3ccc(NCC4CC4)nc3)n2)c1OC	-9.972
CCOc1ccc(C(=O)N2Cc3cnc(CC)nc3C2)o1	-12.82
COc1cc(CN(C)C(=O)Cc2c(C)nn(C)c2C)ccc1OC(F)F	-29.22
O=C(c1ccsc1)N1CCCC(c2cc(C(F)(F)F)[nH]n2)C1 (stereo not drawn)	0.1242
CC(C)c1nc(C2CCCN(C(=O)CCn3cncn3)C2)no1 (stereo not drawn)	109.8
CS(=O)(=O)c1snnc1C1CCN(Cc2ccc3nccnc3c2)CC1	138.8
CCNC(=O)c1ccc2ccc(N(CC)CC)n2c1	1.029
CC(=O)N[C@@H]1Cc2ccccc2[C@H]1Nc1nnc(C2CC2)o1	-5.354
COC(=O)[C@@H]1Cc2ncn(C)c2CN1S(=O)(=O)c1cccs1	-9.442
c1cc(CNCC2Cn3nncc3CO2)cs1 (stereo not drawn)	14.09
CN(Cc1ccsc1)C(=O)c1cc(S(=O)(=O)N(C)C)ccc1Cl	5.417
Cc1nccn1C1(C(=O)O)CCN(Cc2ccc3occc3c2)CC1	-3.386
NC(=O)C1(c2cnccn2)CCCN1Cc1ccc(Cl)cc1 (stereo not drawn)	127.2
O=C(NCCc1ccn(-c2ccc(F)cc2)n1)C1CCCOC1 (stereo not drawn)	-15.61
CC(C)NCC1OCCc2cn(C)nc21.O=C(O)C(F)(F)F (stereo not drawn)	25.68
Cc1noc([C@H]2CC[C@@H]3[C@@H](CCN3c3ncccn3)O2)n1	101.9
CCOCCn1c(=O)[nH]c2cc(C(=O)N(C)Cc3nc(C)c[nH]3)ccc21	-5.58
Cc1ccc(S(=O)(=O)N2CCN(C)C3(CCC(=O)N(C)CC3)C2)s1 (stereo not drawn)	14.37
Cc1cc(C)n(CCCC(=O)N2CC[C@H]3NCCC[C@]3(CO)C2)n1	-1.122
Cc1cnc(-c2nc(O)c3c(n2)CN(C(=O)C2CCCO2)CC3)cn1 (stereo not drawn)	141.1

Structure (SMILES)	Percent Effect [%]
CCn1c(N)nc2cc(C(=O)N3CC(c4ccccn4)C3)cnc21	10.45
COc1ccc([C@@H]2CN(C(=O)CCCc3cn[nH]c3)C[C@H]2N(C)C)cc1	-10.76
N#Cc1ccc(S(=O)(=O)Nc2ccc(N3CCOCC3)cn2)cc1	1.293
CCN1CCN(c2ccc(F)cc2C(C)NCc2nc(C)no2)CC1 (stereo not drawn)	5.378
CCN(Cc1noc(CC(C)C)n1)Cc1ccccc1C	1.611
Cc1cccc2cc(C(=O)N3CCC(F)(F)CC3)n(C)c12	5.497
O=C(C1CC(=O)N(c2n[nH]c3cc(Br)ccc23)C1)N1CCOCC1 (stereo not drawn)	93.25
CN(Cc1ccncc1)C(=O)NCc1nnc2n1CCCCC2	124.1
O=C(CCNC(=O)c1ccoc1)Nc1c(F)cccc1F	-2.292
Cn1ncnc1CNc1ccc2c(c1)N(C(=O)OC(C)(C)C)CCC2	21.04
CC[C@H]1N(Cc2ccc(OC)cc2)CCC[C@]12CCC(=O)N2C	102.5
CCNC(=O)N1CCC2(C1)c1ccccc1S(=O)(=O)N2CCOC (stereo not drawn)	101.2
O=C(NCCNc1ncccn1)N1CCSCC1	-3.552
CC(=O)N(Cc1noc(C)n1)C1CCN(Cc2c(C)noc2C)C1 (stereo not drawn)	106.6
COc1ccc(Cl)cc1NC(=O)CCC1CCCN(Cc2ncon2)C1 (stereo not drawn)	23.91
CN(C)C(=O)c1cn[nH]c1C1CCCN1Cc1cncn1C (stereo not drawn)	96.91
Fc1cnc(N2CC[C@@H](N3CCOCC3)[C@@H]2Cc2ccncc2)nc1.O=C(O)C(F)(F)F.O=C(O)C(F)(F)F	-1.872
Cc1cc(C)n(CCCN(CCN2CCOCC2)Cc2ccco2)n1	110.7
Cc1csc2c(C3CCCN(C(=O)CCn4ccnc4)C3)nc(C)n12 (stereo not drawn)	85.68
O=C(Cc1cccnc1)NC1CCCN(CCCc2ccccc2)C1 (stereo not drawn)	124.1
CN1CCC(NCC2(O)CCCN(Cc3ccccc3F)C2=O)CC1 (stereo not drawn)	-22.31
CC(NCc1cnc(C2CCC2)s1)c1cccc(-n2cccn2)c1 (stereo not drawn)	-14.57
Cc1cnc(NC(=O)c2cccc(CN(C)Cc3ccno3)c2)s1	0.9625
